Only some compounds are listed: those with a hit (about 21% of all), similar ones and a draw of the others.
CYP2C19 inh: blocks human cytochrome P450 2C19 | P33261 | CYP2C19 Supersomes, luciferin-H EGE luminescence, 30 min | AID 778 | inhibition, % at 5 µM | hit rate 21% among 96,000;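 active = CYP2C19 inhibition above a set limit at 5 µM in the primary screen, cut at about 50% in these data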;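 note: plate controls were negative control wells for no effect and 2.5 mM tranylcypromine positive control for full effect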
Target sequence (P33261 whole entry, looked up): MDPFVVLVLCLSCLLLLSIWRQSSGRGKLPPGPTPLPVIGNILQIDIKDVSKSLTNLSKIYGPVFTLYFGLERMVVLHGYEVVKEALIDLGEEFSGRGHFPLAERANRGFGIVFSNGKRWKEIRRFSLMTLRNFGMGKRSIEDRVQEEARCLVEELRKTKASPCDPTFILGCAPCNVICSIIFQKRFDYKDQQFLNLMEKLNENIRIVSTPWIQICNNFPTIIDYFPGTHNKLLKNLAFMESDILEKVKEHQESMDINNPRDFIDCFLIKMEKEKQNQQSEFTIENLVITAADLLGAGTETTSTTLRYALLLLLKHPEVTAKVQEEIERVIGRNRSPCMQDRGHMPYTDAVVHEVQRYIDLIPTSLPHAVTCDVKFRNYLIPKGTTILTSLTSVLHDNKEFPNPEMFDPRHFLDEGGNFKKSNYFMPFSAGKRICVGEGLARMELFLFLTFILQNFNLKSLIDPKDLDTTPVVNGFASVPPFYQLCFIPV
MRP1 act: activators of MRP-1. H69AR cells + doxorubicin, viability rescue, CellTiter-Glo. viability increase, % at 10 µM. hit rate 0.61% among 140,000. AID 799;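 active = viability gain under doxorubicin at or above a set limit, the compound median plus 3 SD, cut at about 4.7% in these data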;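 note: MRP-1 overexpressing cells given doxorubicin 25 µM after compound pretreatment; 18-22 h compound pretreatment then 72 h with doxorubicin before readout; 0% = doxorubicin-only wells and 100% = vehicle-treated cells without doxorubicin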
CYP2C19 act: cytochrome P450 2C19 (human) activation. recombinant CYP2C19, luciferin-H EGE luminescence; hits give high values; 0 = fully inhibited enzyme, 1 = untreated enzyme. AID 1025. P33261. activation factor at 5 µM. 96,000 tested, under 10 active;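 active = activation factor of at least 2 at 5 µM in the primary screen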;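 note: 0 = wells with 2.5 mM tranylcypromine and 1 = vehicle-only wells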
MRP resist rev: reverses drug resistance mediated by MRP; H69AR cells + 2 uM doxorubicin, CellTiter-Glo, 72 h; differential viability (reversal), % at 10 µM; hit rate 0.04% among 85,000; AID 602;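 active = viability drop by adding the cancer drug above about 55%, with treated viability meeting a 40% cutoff, limit read from the data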;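 note: viability without doxorubicin minus viability with 2 µM doxorubicin for each compound; larger differential means the compound sensitizes cells more to doxorubicin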
CYP2C9 act: CYP2C9 (human) activation; P11712; recombinant CYP2C9, luciferin-H conversion, luminescence; hits give high values; factor 1 = untreated enzyme, 0 = blocked; activation factor at 5 µM; hit rate 1.4% among 96,000;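 active = activation factor of 2 or more for CYP2C9 at a 5 µM dose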;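 note: 0 = sulfaphenazole-blocked wells and 1 = vehicle-only wells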
CYP2C9 inhib: inhibitors of human CYP2C9 | P11712 | CYP2C9 Supersomes, luciferin-H conversion, luminescence | inhibition, % at 5 µM | hit rate 20% among 96,000;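 active = blocking of liver enzyme CYP2C9 beyond about 50% at 5 µM, limit read from the data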
Active calls of the source: *; . = no result given.

SMILES | CYP2C19 inh | MRP1 act | CYP2C19 act | MRP resist rev | CYP2C9 act | CYP2C9 inhib
CCOC(=O)c1[nH]c2ccc(OC)cc2c1NC(=O)c1cccc(OC)c1 | 52.3* | -1.8 | 0.5 | -18.6 | 0.6 | 37.3
COc1cc(NC(=O)CCc2nc(-c3cccs3)no2)cc(OC)c1OC | 27.4 | -2.9 | 0.7 | -0.3 | 0.7 | 32.7
COc1ccc2c(c1)CCc1c(C(=O)N3CCCc4ccccc43)noc1-2 | 90.1* | -4.1 | 0.1 | 3.8 | 0.3 | 75.0*
O=C1Cc2ccccc2C(c2ccccc2)N1 (centres undefined) | 23.9 | -0.1 | 0.8 | 9.3 | 1.2 | -16.3
CC(C)CC1N=C2c3ccccc3N=C(SCc3cc(=O)n4ccccc4n3)N2C1=O (centres undefined) | . | . | . | -16.4 | . | .
CCOC(=O)CSc1nnc(-c2ccccc2)c(=O)[nH]1 | -12.2 | 0.0 | 1.1 | 13.6 | 1.1 | -8.3
Cc1nc(C)n(C(C)CC(=O)O)n1 (centres undefined) | . | -2.5 | . | -10.1 | . | .
COCCn1c(=S)[nH]c2cc(C(=O)N3CCN(c4ccc(F)cc4)CC3)ccc2c1=O | 0.2 | -2.5 | 1 | -33.0 | 0.9 | 11.7
Cc1c(F)cccc1NC(=O)CCC(=O)O | 4.0 | -1.0 | 1 | 11.1 | 0.9 | 6.6
O=C(Nc1ccc2c(c1)OCO2)c1ccc(Cl)s1 | 81.4* | -1.6 | 0.2 | 18.8 | 0.4 | 62.0*
COc1ccccc1N1CCN(C(c2ccccc2)c2nnnn2CCc2ccccc2)CC1 (centres undefined) | . | -2.3 | . | 5.0 | . | .
Cc1ccc(CN(C(=O)c2csnn2)C(C(=O)NC2CCCC2)c2ccc(C)o2)cc1 (centres undefined) | . | -2.0 | . | -13.3 | . | .
CCOC(=O)c1cc2sccc2n1CC(=O)OC(C)C | 96.6* | -2.3 | 0 | 16.9 | 0.1 | 88.3*
CCOC(=O)c1cc(-c2ccccc2)sc1NC(=O)C(C)Sc1nnc(N)s1 (centres undefined) | . | 11.4* | . | . | . | .
O=C(NCc1ccccc1)c1ccc(CS(=O)(=O)c2ccccc2)o1 | 30.2 | -0.5 | 0.7 | -4.8 | 0.6 | 42.3
COc1ccc(NC(=S)N2CCN(Cc3ccco3)CC2)c(OC)c1 | . | -0.7 | . | . | . | .
O=C1CC(c2ccccc2)CC(O)=C1C=NC1CCCCC1 (centres undefined) | -2.0 | -0.8 | 1 | . | 1.1 | -6.7
O=C(NC1CCCCC1)C(c1ccc(F)cc1)N(Cc1ccco1)C(=O)CN1C(=O)c2ccccc2S1(=O)=O (centres undefined) | . | -1.2 | . | . | . | .
COc1ccc(C2(CNC(=O)/C=C/c3ccco3)CCCC2)cc1OC | 23.5 | -1.9 | 0.8 | . | 0.5 | 52.9*
C=C(C)CN(CC)c1nc(N)c2c(N)nc3c(c2c1C#N)CC(=O)N3C12CC3CC(CC(C3)C1)C2 | 42.1 | -2.2 | 0.6 | . | 0.1 | 92.2*
Cc1nc(SCC(O)CCl)c([N+](=O)[O-])[nH]1 (centres undefined) | . | 0.6 | . | -1.5 | . | .
Cc1ccc(CSC2=Nc3sccc3C3=NC(=O)CN23)cc1 | 66.1* | -2.5 | 0.3 | . | 0.7 | 25.6
Clc1ccc(NCc2nncn2-c2ccccc2)cc1 | 98.3* | 0.3 | 0 | 5.7 | 0.7 | 26.1
O=C(CN1C(=O)S/C(=C/c2cc(Br)cs2)C1=O)N1CCOCC1 | . | 1.2 | . | . | . | .
O=C(OCc1ccccc1Cl)c1ccc(-n2cnnc2)cc1 | 97.7* | 0.8 | 0 | 14.0 | 0.1 | 90.5*
SMILES | CYP2C19 inh | MRP1 act | CYP2C19 act | MRP resist rev | CYP2C9 act | CYP2C9 inhib
O=C(CC(c1ccccc1)c1ccccc1)Nc1ccc2c(c1)OCCO2 | 35.9 | -0.3 | 0.6 | 2.5 | 0.5 | 52.1*
COC(=O)C1C(=O)C2=C(CC1C)NC(C)=C(C(=O)OC(C)C)C2c1ccc(C)o1 (centres undefined) | 21.2 | -2.0 | 0.8 | 9.9 | 0.4 | 58.7*
O=C(Cn1c(=O)n(-c2ccc(F)cc2)c(=O)c2sccc21)c1ccccc1 | . | -1.2 | . | . | . | .
CCOC(=O)c1cccc(NC(=O)/C(=C\c2ccccc2)NC(=O)c2ccccc2Cl)c1 | -5.2 | -2.1 | 1.1 | . | 0.4 | 56.4*
CCNC(=O)C1CC(=O)N(Cc2ccc(F)cc2)C(=Nc2ccc(OC)cc2)S1 (centres undefined) | 54.9* | -1.4 | 0.5 | 1.6 | 1.6 | -55.5
COc1cccc(C2C(C(C)=O)=C(O)C(=O)N2CCc2c[nH]c3ccccc23)c1 (centres undefined) | -4.0 | -0.3 | 1 | 21.6 | 0.3 | 70.2*
O=C(CCCOc1ccc(Cl)cc1Cl)N/N=C\C1CCCCC1 | 91.5* | -2.0 | 0.1 | . | 0.8 | 16.1
CC(C)c1cc(C(=O)N/N=C/c2ccco2)n[nH]1 | . | 1.2 | . | . | . | .
CC(=O)c1c(OC(=O)c2ccco2)c2ccccc2n1C | 62.5* | -4.7 | 0.4 | -6.4 | 0.8 | 23.3
Cc1cc(-c2ccccc2)n(-c2ccc(C(N)=O)cc2)n1 | . | -1.6 | . | . | . | .
Cc1ccccc1C(=O)/C=C1\NC(=O)CS1 | 6.8 | -0.4 | 0.9 | 5.4 | 0.8 | 15.2
CCCCn1nc2cc(C(=O)NC3CCc4ccccc43)ccc2c1OCC (centres undefined) | 17.7 | -1.6 | 0.8 | . | 0.4 | 55.6*
CCOC(=O)c1c(C2CC2)csc1NC(=O)COC(=O)c1cc(OC)c(OC)cc1[N+](=O)[O-] | . | -3.1 | . | . | . | .
Cc1ccc(N=Cc2c(O)n(-c3nccs3)c(=O)c3ccccc23)cc1 | . | 3.1 | . | . | . | .
O=C(CCc1nc(-c2ccccc2)no1)NCc1ccco1 | 57.0* | -1.5 | 0.4 | 16.9 | 0.4 | 58.8*
CCc1cc2c(SCC(=O)C(C#N)=C3N(C)c4ccccc4N3C)ncnc2s1 | 40.4 | 2.6 | 0.6 | 4.5 | 0.4 | 61.6*
Cc1cc(C)c(C)c(C(=O)CSc2nnc(C)c(=O)[nH]2)c1C | 8.4 | 0.4 | 0.9 | . | 0.1 | 93.7*
Cc1cccc(C(=O)N2c3ccccc3C(=O)OC2c2ccc3c(c2)OCO3)c1 (centres undefined) | 26.7 | -0.3 | 0.7 | . | 0.4 | 57.7*
Cc1noc(/C=C/N(C)C)c1S(=O)(=O)N1CCCC(C(=O)NCc2ccccc2Cl)C1 (centres undefined) | 24.2 | 7.6* | 0.8 | 8.0 | 0.2 | 78.1*
Cc1cc(C)n(C(=O)COc2ccc(Cl)cc2Cl)n1 | . | -1.9 | . | 8.2 | . | .
Cc1cc(C)c(NC(=O)C2CCCN2CCOC(=O)c2ccccc2)c(C)c1 (centres undefined) | . | -2.5 | . | . | . | .
Cc1ccc(Cn2nnc3c(=O)[nH]c(C4CCN(C(=O)Cc5cccs5)CC4)nc32)cc1 | 48.4 | -3.0 | 0.5 | 8.6 | 0.1 | 89.1*
CCNC(=O)CC1C(=O)N(c2ccccc2)C(=O)N1Cc1ccc(OC)cc1 (centres undefined) | 4.5 | -0.2 | 1 | -3.2 | 0.9 | 8.0
c1ccc(CCc2nn3c(Cn4cnc5ccccc54)nnc3s2)cc1 | 18.2 | -3.1 | 0.8 | 1.8 | 0.9 | 6.2

Compound activity as filed in PubChem.
